High-throughput results: PubChem BioAssay, Center for Chemical Genomics, University of Michigan
Many of the other results were omitted from the sample, so hits are more common in it than they were.
Dicer processing – inhibitors of Dicer pre-microRNA processing, primary screen, biochemical, cat-ELCCA, chemiluminescence; actives 6% (n = 47,000); z-score at 25 µM; cat-ELCCA pre-miR-21 Dicer processing; active compounds read high; Endoribonuclease Dicer (Homo sapiens), Q9UPY3; AID 1347074, 2019; in the data active = z-score above about 3, passing the limit was not always enough;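 note: plate controls were vehicle for no effect and no enzyme for full effect; higher signal means more uncleaved substrate so more Dicer inhibition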
Target sequence (Q9UPY3 whole entry, looked up): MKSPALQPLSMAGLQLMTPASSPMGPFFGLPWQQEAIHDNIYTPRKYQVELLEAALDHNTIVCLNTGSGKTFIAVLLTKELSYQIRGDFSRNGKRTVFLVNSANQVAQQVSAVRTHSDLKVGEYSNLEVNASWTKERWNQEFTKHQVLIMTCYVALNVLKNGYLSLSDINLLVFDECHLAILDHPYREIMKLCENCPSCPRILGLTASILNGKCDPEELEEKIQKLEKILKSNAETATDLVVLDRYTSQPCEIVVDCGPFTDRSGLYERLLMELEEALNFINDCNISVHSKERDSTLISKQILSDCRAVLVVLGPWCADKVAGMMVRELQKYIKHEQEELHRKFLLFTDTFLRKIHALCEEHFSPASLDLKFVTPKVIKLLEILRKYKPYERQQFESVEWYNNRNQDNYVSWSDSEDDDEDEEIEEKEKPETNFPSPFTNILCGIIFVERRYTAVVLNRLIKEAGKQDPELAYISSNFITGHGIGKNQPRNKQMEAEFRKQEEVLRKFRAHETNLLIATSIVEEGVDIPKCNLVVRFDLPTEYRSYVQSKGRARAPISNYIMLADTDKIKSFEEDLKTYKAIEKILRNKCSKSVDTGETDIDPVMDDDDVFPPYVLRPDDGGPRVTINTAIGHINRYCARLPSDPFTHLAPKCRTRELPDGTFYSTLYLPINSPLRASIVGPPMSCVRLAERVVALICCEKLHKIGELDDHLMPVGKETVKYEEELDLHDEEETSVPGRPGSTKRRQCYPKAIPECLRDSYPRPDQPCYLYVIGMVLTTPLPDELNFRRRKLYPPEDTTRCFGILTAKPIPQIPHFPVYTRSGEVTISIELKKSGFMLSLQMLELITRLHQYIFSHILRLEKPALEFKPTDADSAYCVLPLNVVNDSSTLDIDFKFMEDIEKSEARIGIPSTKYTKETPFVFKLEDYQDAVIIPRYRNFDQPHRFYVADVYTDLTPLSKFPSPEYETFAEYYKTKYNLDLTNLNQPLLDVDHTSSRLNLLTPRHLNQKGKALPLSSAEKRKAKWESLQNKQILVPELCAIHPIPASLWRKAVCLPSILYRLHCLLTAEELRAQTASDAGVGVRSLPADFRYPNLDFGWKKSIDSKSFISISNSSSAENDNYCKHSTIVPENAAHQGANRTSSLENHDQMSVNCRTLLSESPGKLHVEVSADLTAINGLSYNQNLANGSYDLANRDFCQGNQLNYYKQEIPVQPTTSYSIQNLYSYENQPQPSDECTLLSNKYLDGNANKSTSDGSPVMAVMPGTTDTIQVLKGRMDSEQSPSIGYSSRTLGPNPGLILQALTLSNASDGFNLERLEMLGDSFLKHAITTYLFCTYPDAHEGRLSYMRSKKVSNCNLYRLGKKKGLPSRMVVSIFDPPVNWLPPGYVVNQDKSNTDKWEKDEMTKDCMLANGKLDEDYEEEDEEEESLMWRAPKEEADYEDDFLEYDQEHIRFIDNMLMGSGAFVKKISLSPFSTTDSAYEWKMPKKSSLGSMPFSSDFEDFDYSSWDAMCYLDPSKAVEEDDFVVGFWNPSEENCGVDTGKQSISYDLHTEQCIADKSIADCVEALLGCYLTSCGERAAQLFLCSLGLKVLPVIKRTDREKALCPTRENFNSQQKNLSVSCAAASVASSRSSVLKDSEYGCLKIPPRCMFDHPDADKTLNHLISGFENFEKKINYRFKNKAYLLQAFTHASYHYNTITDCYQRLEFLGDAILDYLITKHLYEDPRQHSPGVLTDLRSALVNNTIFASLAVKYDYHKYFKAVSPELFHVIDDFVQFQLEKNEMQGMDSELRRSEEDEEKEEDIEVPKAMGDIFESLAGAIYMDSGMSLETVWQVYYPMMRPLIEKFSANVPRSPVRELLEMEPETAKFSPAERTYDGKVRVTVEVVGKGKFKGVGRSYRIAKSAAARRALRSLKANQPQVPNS
Numbers without * were called inactive.

SMILES | Dicer processing
COc1cc(OC)cc(C2C(C#N)=C(N)Oc3n[nH]c(C)c32)c1 (stereo not given) | -4.17
O=C(CSc1nc(-c2ccccc2)cs1)c1ccccc1 | 0.79
C=CCn1c(=O)c2c(nc3n2CCCCN3c2ccc(OCC)cc2)n(C)c1=O | -0.76
Nc1nc2c(nc(N3CCN(c4ccccc4)CC3)n2[C@H]2O[C@@H](CO)[C@H](O)[C@@H]2O)c(=O)[nH]1 | -0.68
CCSc1sc(C(=O)OC)c(-c2ccc(Cl)cc2)c1C#N | 0.97
COc1ccc(-c2cnc(NCc3cc(Cl)ccc3O)n2C)cc1 | 1.26
Cc1cc(C)cc(NC(=O)Nc2cc(C(C)(C)C)nn2C)c1 | -1.11
N#Cc1c(N)n(Cc2ccccc2)c(=O)c2cccnc12 | -1.95
C=C(C)CC1N(c2ccccc2)C(=O)C2C(C(=O)O)C3C=CC21O3 (stereo not given) | -0.33
CCCCCC(=O)Nc1nc2c(s1)Cc1ccccc1-2 | -0.32
S=C(NCC1CC1)N/N=C/c1ccccc1Cl | 18.8
Cc1ccn2c(-c3csc(Nc4ccc(N(C)C)cc4)n3)c(C)nc2c1 | 5.49*
O=C(CSc1nc2ccccc2nc1N1CCOCC1)N1CCN(c2ccc(F)cc2)CC1 | 3.87*
O=C(Nc1ccc(F)cc1)N1CCN(c2ccccc2F)CC1 | 0.41
COc1cccc(CN(C)C)c1O | -1.27
CNC(=S)N/N=C/c1ccc(OC)c(Br)c1 | 1.22
COC(=O)C(=C(C)C)c1ccc(N(C)C)cc1 | 1.03
CC(=O)Nc1nc2c(s1)Cc1ccccc1-2 | -1.3
Cc1c(C(=O)Nc2ccc(Cl)cc2)cc(-c2ccccc2)n1-c1ccccc1 | -0.69
Clc1ccc(Nc2nc(-c3ccncc3)nc3ccccc23)cc1 | 3.97*
NC(=O)NS(=O)(=O)c1ccc(N)cc1 | 1.03
CCOC(=O)c1c(NC(=O)C2C3C=CC(CC3)C2C(=O)O)sc2c1CC(C)CC2 (stereo not given) | 2.8
N#Cc1nc(-c2ccc(Cl)cc2)oc1N1CCOCC1 | 3.68*
Cc1nnc2c(N3CCOCC3)nc3ccccc3n12 | -0.14
CN(C)/C=N/c1ncc(C(F)(F)F)cc1Cl | 0.92
SMILES | Dicer processing
NC(=O)c1cc(-c2ccccc2)sc1NC(=O)c1ccco1 | 0.11
CC1=Nc2cc(Cl)c(Cl)cc2NC(C)(C)C1 | 7.22*
NC(CCc1ccccc1Cl)c1ccc2c(c1)OCCO2 (stereo not given) | -0.9
C=CCSc1nnc2c3ccccc3n(CC=C)c2n1 | 3.24*
CCn1c(/C=C/c2cccc(Br)c2)nc2ccccc2c1=O | 0.11
Nc1ccccc1NC(=O)c1ccccc1O | 0.52
CC(C)(Cc1nc2ccccc2[nH]1)C(=O)O | -1.32
COc1ccc(C2Oc3c(OC)cccc3C3CC(c4ccccc4O)=NN32)c(OC)c1 (stereo not given) | 3.72
CN(C)CCCN1c2ccccc2CCc2ccc(Cl)cc21 | 24.9
CC(=O)Oc1ccc(C2C(C#N)=C(C)NC3=C2C(=O)CCC3)cc1 (stereo not given) | -0.67
CN1C(=O)C(O)(CC(=O)c2ccc(Cl)cc2)c2ccccc21 (stereo not given) | 3.89*
COc1ccc(C2SCC(=O)N2CCN2C(=O)CSC2c2ccc(OC)cc2)cc1 (stereo not given) | 1.04
Nc1nc(N2CCOCC2)ncc1S(=O)(=O)c1ccc(Cl)cc1 | 3.88*
Cc1c(CN2CCN(c3ccccn3)CC2)sc2ccccc12 | 0.18
FC(F)(F)c1ccnc(Oc2ccc(I)cc2)n1 | -1.5
O=C1C2C(c3ccccc3)OC3(C(=O)c4ccccc4C3=O)C2C(=O)N1C1CCCCC1 (stereo not given) | -0.93
CC1=N/C(=C/c2ccc(C)c(C)c2)C(=O)O1 | -0.91
CC(C)CC(NC(=O)C(C)N)C(=O)O (stereo not given) | -0.33
CN1CCN(CC(=O)N2CCc3ccccc32)CC1 | 1.62
COc1ccc(CN2CCN(Cc3ccc(Br)cc3)CC2)c(OC)c1 | 0.24
COC(=O)c1cccc(C(=O)Oc2ccc(OC)cc2)n1 | 0.13
COc1ccc(OC2C(=O)N(Cc3ccc4c(c3)OCO4)C2c2cccs2)cc1 (stereo not given) | 0.58
c1ccc(C2CC(c3ccco3)n3ncnc3N2)cc1 (stereo not given) | 0.17
COC(=O)c1scc2c(SCc3ccccc3)cc(C(F)(F)F)nc12 | 5.03*
O=C1CN(C(=O)c2ccccc2)C(=O)CN1C(=O)c1ccccc1 | 0.91
SMILES | Dicer processing
COc1ccc(C(Nc2ccccn2)c2ccc3ccc(C)nc3c2O)cc1 (stereo not given) | -1.7
CN1C(=O)C(O)(CC(=O)c2ccc(C(C)(C)C)cc2)c2ccccc21 (stereo not given) | 0.59
CCOC(=O)Oc1ccc2c(c1)C(C)=CC(C)(C)N2 | 0.43
COC(=O)c1c(C)sc2c(C(F)(F)F)cc(OC)nc12 | -0.67
CC1=C(C(=O)Nc2nc3ccccc3s2)C(c2cccc(Br)c2)C2=C(CCCC2=O)N1 (stereo not given) | 3.18*
Cc1ccccc1CNCC1CCCO1 (stereo not given) | 0.52
Nc1c(-c2nnnn2-c2ccc(F)cc2)cnc2cc(Cl)ccc12 | 1.31
CC1CCC(C(C)C)C(NC(=O)c2cccc(C(F)(F)F)c2)C1 (stereo not given) | -1.27
CC1CCN(C(=O)Cn2cnc3c2c(=O)n(C)c(=O)n3C)CC1 | 3.13*
CCOc1cc(C2C(C(=O)OCc3ccc(OC)cc3)=C(C)NC3=C2C(=O)CCC3)ccc1O (stereo not given) | 0.46
O=c1cc(CSc2ccc(Cl)cc2)[nH]c2[nH]n(-c3ccccc3)c(=O)c12 | 5.36*
COc1ccccc1C1CCN(Cc2ccc3c(c2)CCC(C)(C)O3)CC1 | -1.28
CSc1scc(-c2cccs2)c1C#N | -1.08
CCc1nnc2sc(-c3cc(C)nc4ccccc34)nn12 | -1.12
COc1cccc(C2Nc3ccc(C)cc3-c3cc(C)nn32)c1O (stereo not given) | 3.04*
O=c1c(NC2CCCCC2)c(NC2CCCCC2)c1=O | 5.91*
CC(C)OC(=O)c1c(NC(=O)c2nc3ncccn3n2)sc2c1CCCC2 | 0.78
O=C1c2cccc3c(Br)ccc(c23)C(=O)N1Cc1ccccc1 | 1.52
CC1CCC(C(=O)Oc2ccc(Cl)cc2)CC1 (stereo not given) | 0.93
Cc1cccn2c(=O)c(NC(=O)c3ccccc3)cnc12 | 3.55
CCN(CC)CCn1c(-c2ccc(OC)cc2)nc(=S)c2c1CC(C)(C)OC2 | 0.56
O=C1CCCC2=C1C(c1ccc3c(c1)OCO3)n1nc(-c3cccc(Cl)c3)nc1N2 (stereo not given) | 4.07*
O=C(OCCN1C(=O)C2C3c4ccccc4C(c4ccccc43)C2C1=O)c1ccccc1 (stereo not given) | 1.18
O=C(NCc1csc2ccccc12)C1CC1 | 1.8
Cc1nnc2n1NC(c1ccc(Cl)cc1)C(C(=O)Nc1ccc(Br)cc1)S2 (stereo not given) | -0.11
SMILES | Dicer processing
CN1CCN(CCCN2c3ccccc3Sc3ccc(S(=O)(=O)N(C)C)cc32)CC1 | 5.97*
COC(=O)C(C)(C)S(=O)(=O)c1ccc(C(F)(F)F)cn1 | -0.28
CC(C)(C)NC(=O)c1cnn2c1NC(c1ccc(F)cc1)CC2C(F)(F)F (stereo not given) | 1.55
CCc1ccc(CN2CCN(Cc3cccnc3)CC2)cc1 | 3.06*
Fc1ccc(CSc2nc3ncc(Br)cc3[nH]2)c(Cl)c1 | 0.89
CCCC(=O)N(c1ccc2oc(=O)sc2c1)S(=O)(=O)c1cccs1 | -1.13
O=C1C=C(NCc2ccncc2)CC(c2ccccc2)C1 (stereo not given) | 1.75
